Compounds with a hit are over-represented: about 11% of the library has one in this group of screens.
HP1b chromo inh: HTS for Inhibitors of HP1-beta Chromodomain Interactions with Methylated Histone Tails; 0.56% of 390,000 active; AlphaScreen HP1-beta / biotin-H3K9me3 peptide binding; AID 540317, 2011; Chromobox protein homolog 1 (Homo sapiens), P83916; Potency, µM (top dose mostly 114 µM), actives largely listed as inhibitors; further: nearly all actives have a fitted effect of over 70% in size
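AlphaScreen: HP1-beta (50 nM) preformed 30 min with biotin-H3(1-18)K9me3 peptide (50 nM) in PBS pH 7.4, 0.01% Tween-20. Compound added for 30 min at RT, then streptavidin donor/nickel chelate acceptor beads (10 ug/mL) for 30 min.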
L3MBTL1 inh: qHTS Assay for the Inhibitors of L3MBTL1. Lethal(3)malignant brain tumor-like protein 1 (Homo sapiens), Q9Y468. AlphaScreen L3MBTL1–H3K9me1 peptide binding. Potency, µM (titrated, usually from 57.1 µM), hits mostly inhibitors. 0.66% of 230,000 active. AID 485360, 2010; further: nearly all actives have a fitted effect of over 60% in size
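Read-out is AlphaScreen signal from streptavidin donor and nickel chelate acceptor beads (10 ug/mL final each) bridging L3MBTL1 (50 nM) and biotinylated K9-monomethylated H3(1-15) peptide (75 nM), after 30 min compound exposure at room temperature.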
BAZ2B inh: qHTS Assay for Inhibitors of BAZ2B | AlphaScreen BAZ2B-H3K14Ac peptide displacement | AID 504333, 2011 | 4.4% of 360,000 active | Potency, µM (highest dose often 114 µM), usual class: inhibitors; further: nearly all actives have a fitted effect of over 60% in size
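In this displacement format the biotinylated H3(5-23) peptide acetylated at Lys14 serves as ligand at 50 nM, with BAZ2B at 50 nM in PBS pH 7.4 containing 0.01% Tween-20. Donor and acceptor beads are 10 ug/mL final.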
JMJD2A Tudor inh: qHTS Assay for Inhibitors of JMJD2A-Tudor Domain; 4.4% of 390,000 active; AlphaScreen JMJD2A-Tudor / H3K4me3 peptide binding; Potency, µM (highest dose often 114 µM), usual class: inhibitors; Lysine-specific demethylase 4A (Homo sapiens), O75164; further: nearly all actives have a fitted effect of over 50% in size
G9a block: qHTS Assay for Inhibitors of Histone Lysine Methyltransferase G9a | Histone-lysine N-methyltransferase EHMT2 (Homo sapiens), Q96KQ7 | G9a H3K9 monomethylation, AlphaScreen, 2 h | Potency, µM (highest dose often 102 µM), actives largely listed as inhibitors | 8.8% of 350,000 active; further: nearly all actives have a fitted effect of over 75% in size
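Compounds were preincubated with 20 nM G9a for 15 min, after which biotinylated H3K9 peptide (500 nM) and SAM (20 uM) started a 2 h room-temperature reaction. Monomethylated product was quantified by antibody-based AlphaScreen chemiluminescence.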
A number is an active result; ! = a repeat was not active; [ ] = dose if it differs, or a comment. The call rests on the fitted dose curve; in most records, active means well fitted inhibition curve with a large enough effect; inconclusive means small, poorly fitted or top-dose-only effect; inactive means no such curve, though single readings can be large or run the other way.

Cc1cc(-c2onc3ccc(Cl)cc23)ccc1O was read as HP1b chromo inh inactive, BAZ2B inh inactive, JMJD2A Tudor inh inactive and G9a block 40µM.
Cc1ccsc1-c1n[nH]c(=S)n1CC(C)C was read as HP1b chromo inh inactive, L3MBTL1 inh inactive, BAZ2B inh inactive, JMJD2A Tudor inh 8.9µM and G9a block inconclusive.
For CCn1c(C(=O)N2CCC(C(=O)N3CCN(c4cccc(C)c4C)CC3)CC2)cc2sccc21 the results were HP1b chromo inh inactive, BAZ2B inh 22.4µM, JMJD2A Tudor inh inconclusive and G9a block inconclusive.
For Cc1ccc(C(=O)CC(SCC(=O)O)c2ccc([N+](=O)[O-])cc2)cc1 (centres undefined) the results were HP1b chromo inh 50µM, L3MBTL1 inh inactive, BAZ2B inh inconclusive, JMJD2A Tudor inh inconclusive and G9a block 25µM.
`CN(C(=O)c1ccc(NC(=O)Cc2cccc(NC(=O)C3CCN(C(=O)C4CCCC4)CC3)c2)cc1)C1CC1` gave HP1b chromo inh inactive and JMJD2A Tudor inh inactive.
O=C(Oc1ccc(F)cc1)c1nc(SCc2ccccc2F)ncc1Cl was read as HP1b chromo inh inactive, BAZ2B inh inactive, JMJD2A Tudor inh inactive and G9a block inactive.
`CC1(C)CC(=O)C(/C=N/c2ccccn2)=C(O)C1` gave HP1b chromo inh inactive, L3MBTL1 inh inactive, BAZ2B inh inactive, JMJD2A Tudor inh inactive and G9a block inconclusive.
`O=C(/C=C/c1ccc(O)cc1)c1ccccc1` gave HP1b chromo inh inactive, L3MBTL1 inh inactive, BAZ2B inh inactive and JMJD2A Tudor inh inactive.
COc1ccccc1C(=O)Nc1c(C(=O)N(CCN(C)C)Cc2ccco2)oc2ccccc12 was read as HP1b chromo inh inactive, BAZ2B inh inconclusive, JMJD2A Tudor inh 45µM and G9a block 40µM!.
For O=C1C=C(O)c2[nH]c(=O)ccc2C1=O the results were HP1b chromo inh inactive and JMJD2A Tudor inh 10µM.
`CCOC(=O)c1sc2nc(N3CCOCC3)c3c(c2c1N)CCCC3` gave HP1b chromo inh inactive, L3MBTL1 inh inactive, BAZ2B inh inactive, JMJD2A Tudor inh inactive and G9a block inactive.
For O=[N+]([O-])c1ccc(S(=O)(=O)Nc2ccc3c(c2)OCCO3)cc1 the results were HP1b chromo inh inactive, L3MBTL1 inh inactive, BAZ2B inh inconclusive, JMJD2A Tudor inh inconclusive and G9a block 40µM.
`Cc1cc2c(s1)c1cnn(Cc3ccccc3F)c(=O)c1n2C(C)C` gave JMJD2A Tudor inh inactive.
`CCN(CC)CCNC(=O)c1c(C)oc2ncnc(N3CCOCC3)c12` gave HP1b chromo inh inactive, BAZ2B inh inactive, JMJD2A Tudor inh inactive and G9a block inactive.
`COc1cccc(OCCn2ccnc2)c1` gave HP1b chromo inh inactive, L3MBTL1 inh inactive, BAZ2B inh inactive, JMJD2A Tudor inh inactive and G9a block inconclusive.
Screening Cc1ccc2c(c1)N(C(=O)N1CCC(C(=O)NCc3cccc(Br)c3)CC1)CCO2 returned HP1b chromo inh inactive, BAZ2B inh inactive, JMJD2A Tudor inh inactive and G9a block inactive.
`CC(NCC1(N2CCOCC2)CCCCC1)C(=O)Nc1ccc(Cl)cc1Cl` (centres undefined) gave HP1b chromo inh inactive, BAZ2B inh 50.1µM, JMJD2A Tudor inh inactive and G9a block 31.6µM.
`C[C@]12CCC(=O)C=C1CC[C@@H]1[C@H]2[C@@H](O)C[C@@]2(C)[C@H]1CC[C@]2(O)C(=O)CO` gave G9a block inactive.
Screening Cc1ccc(-c2cc(C(=O)NC3=NCCS3)c3cc(Br)ccc3n2)o1 returned L3MBTL1 inh 32µM, BAZ2B inh inactive and G9a block inconclusive.
Screening O=c1cc(O)n(-c2ccc(F)cc2)c(=S)[nH]1 returned HP1b chromo inh inactive, BAZ2B inh inactive, JMJD2A Tudor inh inactive and G9a block 31.6µM.
`COc1ccc(Cl)cc1NC(=O)c1cc(S(=O)(=O)NC2CCCCCC2)ccc1F` gave HP1b chromo inh inactive, BAZ2B inh inactive, JMJD2A Tudor inh inactive and G9a block inactive.
CC(=O)[C@@]1(O)CC[C@H]2[C@H]3C[C@@H](C)C4=CC(=O)C=C[C@]4(C)[C@@]3(F)[C@@H](O)C[C@]21C was read as G9a block inactive[21.5 µM].
Screening CCOc1ncccc1C(=O)OCC(=O)c1cc(C)n(Cc2ccco2)c1C returned HP1b chromo inh inactive, L3MBTL1 inh inactive, BAZ2B inh 50µM, JMJD2A Tudor inh inconclusive and G9a block inconclusive.
`CCc1cccc(NC(=O)Cn2c(=O)n(CC(=O)NCCc3ccccc3)c(=O)c3ccccc32)c1` gave HP1b chromo inh inactive, BAZ2B inh inconclusive, JMJD2A Tudor inh inactive and G9a block inactive.
For O=[N+]([O-])c1ccccc1Nc1ccccc1[N+](=O)[O-] the results were HP1b chromo inh inactive and JMJD2A Tudor inh inactive.
`CC(C)(C)C1CCC(=NNc2ncc(C(F)(F)F)cc2Cl)CC1` (centres undefined) gave HP1b chromo inh inactive, BAZ2B inh 79µM, JMJD2A Tudor inh inactive and G9a block inactive.
For N#Cc1c(NCCN)nc(NCc2ccccc2)c2c1CCN(Cc1ccccc1)C2 the results were HP1b chromo inh inactive, L3MBTL1 inh inactive, BAZ2B inh inconclusive, JMJD2A Tudor inh inconclusive and G9a block 44.7µM.
For O=C1NC(c2cccc([N+](=O)[O-])c2)=CCN1c1ccccc1O the results were HP1b chromo inh inactive, L3MBTL1 inh inactive, BAZ2B inh inactive, JMJD2A Tudor inh inactive and G9a block 19µM.
